Screening data from PubChem BioAssay.
A selection: hits, their analogues and other compounds. The true share with any hit is near 11%.
PNC assembly inh: perinucleolar compartment assembly inhibition. PC3M PTB-GFP, PNC prevalence imaging, 16 h; active compounds read low. activity change (PNC), negative = inhibition, % at 10 µM. hit rate 3.1% among 140,000;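 active = readout at or below -70, meaning at least 70% loss of cells showing the perinucleolar compartment, a nuclear body marking cancer cells; inconclusive = readout between -30 and a set limit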;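 note: plate controls were DMSO wells for no effect and camptothecin positive control wells for full effect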
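Compounds are pinned in duplicate onto adhered PC3M cells stably expressing GFP-tagged PTB and incubated 16 h at 37 C. Cells are then fixed, nuclei stained with Hoechst, and PNC-positive cells counted.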
ALDH1A1 inh: inhibitors of human aldehyde dehydrogenase 1A1 | P00352 | Purified ALDH1A1, NADH fluorescence, propionaldehyde substrate | Potency, µM (doses to about 75.3 µM), without a hit: at the top dose activity, negative = inhibition, usual class: inhibitors | hit rate 7.3% among 220,000 | AID 1030; active = well fitted inhibition curve with a large enough effect, not every such curve was filed as active; inconclusive = small, poorly fitted or top-dose-only effect, or another doubt; inactive = no such curve, though single readings can be large or run the other way;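 note: potency is the fitted concentration of half-maximal effect; plate controls were no enzyme wells and a reference inhibitor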
12-hLO inh: inhibitors of human 12-lipoxygenase (ALOX12); Potency, µM (doses to about 57.1 µM), without a hit: at the top dose activity change, negative = inhibition, most hits filed as inhibitors; purified 12-hLO, xylenol orange hydroperoxide absorbance; P18054; hit rate 0.12% among 150,000; note: potency is the fitted concentration of half-maximal effect; nearly all actives have a fitted effect of over 55% in size
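150 nM 12hLO, 25 mM Hepes pH 7.0 + 0.01% Triton X-100; cpd preinc 15 min RT; 40 uM arachidonic acid, 30 min RT; Fe-XO 30 min; A573/A405 ratio as read-out.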
HPGD inh: blocks human HPGD enzyme activity; AID 894; purified HPGD, NADH fluorescence kinetic, PGE2 substrate; Potency, µM, without a hit: top-dose activity change, negative = inhibition, usual class: inhibitors; hit rate 4.3% among 150,000; active = well fitted inhibition curve with a large enough effect, not every such curve was filed as active; inconclusive = small, poorly fitted or top-dose-only effect, or another doubt; inactive = no such curve, though single readings can be large or run the other way; note: potency is the fitted concentration of half-maximal effect
Target sequence (P15428 whole entry, looked up): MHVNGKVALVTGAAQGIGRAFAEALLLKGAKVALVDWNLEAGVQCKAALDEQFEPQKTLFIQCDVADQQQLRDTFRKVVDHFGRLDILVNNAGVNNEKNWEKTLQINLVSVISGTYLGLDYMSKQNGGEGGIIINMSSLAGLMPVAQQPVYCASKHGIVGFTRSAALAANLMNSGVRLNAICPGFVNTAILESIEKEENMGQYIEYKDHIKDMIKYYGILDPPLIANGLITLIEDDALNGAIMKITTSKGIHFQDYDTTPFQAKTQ
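NADH formation kinetics: reaction with 30 uM PGE2 and 1 mM NAD+ (final), 20 nM enzyme, Tris-HCl pH 8 with Tween 20, after 15 min compound preincubation at room temperature. Fluorescence change, last versus first of five reads.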
IMPase Li cell: membrane-permeable IMPase blocker, potentiated with lithium. CHO-M1 cells, IP1 TR-FRET (IP-One), carbachol + lithium. Potency, µM (series often up to 59.4 µM), without a hit: at the highest dose activity, negative = IMPase inhibition, usual class: inhibitors. hit rate 0.35% among 210,000. AID 1457;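 note: IP1 builds up when IMPase is blocked and the TR-FRET signal falls; potency is the fitted concentration of half-maximal effect; plate controls were basal vehicle for no effect and high inhibitor control for full effect; nearly all actives have a fitted effect of over 50% in size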
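CHO cells stably expressing M1 receptor (2000/well) were cultured 16–30 h, then exposed to compounds with a small lithium addition for 30 min at 37C. IP1 was measured by TR-FRET competition; AC50 from Hill fits.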
IMPase cell inh: cell-permeable inhibitors of inositol monophosphatase (IMPase). CHO-M1 cells, IP1 accumulation, HTRF TR-FRET ratio. inhibition (IP1 accumulation), % at 46.1 µM. 120,000 tested, under 10 active. AID 901; active = well fitted curve in the direction sought with a large enough effect in the signal ratio, not every such curve was filed as active; inconclusive = small, poorly fitted or top-dose-only effect, or a change in a side signal; inactive = no such curve, though single readings can be large or run the other way; the % refers to the signal ratio;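 note: cells stimulated with carbachol in lithium chloride buffer; plate controls were DMSO basal wells for no effect and reference inhibitor wells for full effect; higher means more IMPase inhibition seen as more IP1 and lower FRET ratio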
Target sequence (P97697 whole entry, looked up): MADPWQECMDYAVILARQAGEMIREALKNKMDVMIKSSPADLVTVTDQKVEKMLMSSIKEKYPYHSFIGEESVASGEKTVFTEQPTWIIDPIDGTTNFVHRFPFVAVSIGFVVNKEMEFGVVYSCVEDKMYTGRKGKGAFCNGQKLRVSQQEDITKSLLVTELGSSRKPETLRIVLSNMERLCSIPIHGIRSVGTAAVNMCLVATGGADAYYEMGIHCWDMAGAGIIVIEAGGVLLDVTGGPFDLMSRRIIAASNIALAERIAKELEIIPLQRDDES
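CHO-M1 cells (CHO stably expressing M1 receptor), compound up to 46 uM final, stimulated with carbachol (50 uM as added) in buffer with 50mM LiCl, pH 7.4, 30 min at 37C. Cytosolic IP1 read by TR-FRET; AC50 from Hill fits.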
Active calls of the source: *; ! = not active in a repeat; [ ] = another dose, or the depositor's remark. Unless noted, calls come from the whole dose curve; as a rule, active = well fitted curve in the direction sought with a large enough effect; inconclusive = small, poorly fitted or top-dose-only effect, or another doubt; inactive = no such curve, though single readings can be large; an effect the other way counts as inactive or inconclusive. Unless noted, % is set by controls: 0 for no effect and ±100 for the full control effect.

O=C(c1ccco1)N1CCN(C(=O)c2cc(-c3ccccn3)nc3ccccc23)CC1 was read as PNC assembly inh -10, ALDH1A1 inh 3.5µM*, 12-hLO inh -9%, HPGD inh -25%, IMPase Li cell 14%[38.3 µM] and IMPase cell inh 5.
Oc1ccc(/C=N/Nc2nccnc2Cl)c(O)c1 was read as PNC assembly inh 53, ALDH1A1 inh inconclusive, 12-hLO inh -22%, HPGD inh 28µM*, IMPase Li cell 47%[38.3 µM] and IMPase cell inh 8.
For CC1=C(\C=C/C(C)=C/C=C\C(C)=C\C(=O)O)C(C)(C)CCC1 the results were ALDH1A1 inh 35µM*!, 12-hLO inh -11%, HPGD inh -7%, IMPase Li cell 22% and IMPase cell inh 4.
Screening Cc1nc2ccccn2c1C(=O)OCC#N returned ALDH1A1 inh 16µM* and IMPase Li cell 2%.
COc1ccc(NC(=O)CSc2nc(-c3cccc(C)c3)[nH]c2-c2ccccc2)cc1OC was read as IMPase cell inh 11.
Screening CC(=O)c1ccc2c(c1)C1C=CCC1C(C(=O)O)N2 (centres undefined) returned ALDH1A1 inh inconclusive and IMPase Li cell 13%.
CCCCC[C@H](O)/C=C/[C@@H]1[C@@H](C/C=C\CCCC(=O)O)[C@@H](O)C[C@@H]1O was read as ALDH1A1 inh inconclusive, 12-hLO inh 0%, HPGD inh -16% and IMPase Li cell 18%.
For Cc1ccc2cc(CN(C(=O)c3ccco3)c3ccccc3C)c(=O)[nH]c2c1 the results were PNC assembly inh 44, ALDH1A1 inh 4.5µM*, 12-hLO inh -10%, HPGD inh -24%, IMPase Li cell 9%[38.3 µM] and IMPase cell inh 5.
`CC(=O)C1=C(C)NC(SCC(=O)c2ccc(Cl)cc2Cl)=C(C#N)C1c1ccco1` (centres undefined) gave PNC assembly inh inconclusive, ALDH1A1 inh inconclusive, 12-hLO inh inconclusive, HPGD inh inconclusive, IMPase Li cell 4%[38.3 µM] and IMPase cell inh 8.
Screening COc1ccc2oc(=N)c(C(=O)Nc3ccccc3)cc2c1 returned PNC assembly inh -83*, ALDH1A1 inh 8%, 12-hLO inh -1%, HPGD inh -12%, IMPase Li cell 8%[38.3 µM] and IMPase cell inh -7.
Screening CCN(CC)CC1CCN(c2ncc3ncnc(Nc4ccc(F)c(Cl)c4)c3n2)CC1 returned ALDH1A1 inh -1%, 12-hLO inh -1%[0.00818 µM], HPGD inh -13% and IMPase Li cell 22%.
`COc1ccccc1OCCC(=O)OCC(=O)c1[nH]c(C)c(C(C)=O)c1C` gave ALDH1A1 inh 25µM* and IMPase Li cell 15%.
`O=C(CCN1C(=O)C2C3C=CC(C3)C2C1=O)Nc1ccccc1` (centres undefined) gave ALDH1A1 inh -6% and IMPase Li cell -2%.
`O=S(=O)(Nc1ccc(Cl)cc1Cl)c1cc(Cl)ccc1Cl` gave ALDH1A1 inh 2%, 12-hLO inh -8% and HPGD inh inconclusive.
O=S(=O)(NC1CCCCC1Nc1ccccc1)c1ccccc1 (centres undefined) was read as PNC assembly inh inconclusive, ALDH1A1 inh inconclusive, 12-hLO inh 2%, HPGD inh 3% and IMPase Li cell -3%.
N[C@H](CCC(=O)N[C@H](CSN=O)C(=O)NCC(=O)O)C(=O)O was read as ALDH1A1 inh -12%, 12-hLO inh -14%, HPGD inh 11µM*, IMPase Li cell 9% and IMPase cell inh -9.
COc1cc2c(cc1OC)C1(O)C(=O)c3ccc(O)c(C(=O)O)c3OC1CO2 (centres undefined) was read as ALDH1A1 inh -11%, 12-hLO inh -4%, HPGD inh -14% and IMPase Li cell 0%.
